Data on 11 compounds can be found in PubChem BioAssay (NCI).

Structures are written as SMILES. About 83,000 compounds went through this panel and 20% of them were active in at least one assay; those are over-represented in the sample as a whole.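 Each cell line was grown in a 96-well plate and treated with one concentration of compound for 48 hours. Values below 10 were considered active.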 Values without a mark were called inactive.

In the assay the test system is MOLT-4 leukemia. In words: NCI-60 one-dose screen, 48 h (100 = growth as untreated, 0 = no growth, -100 = all killed). As to conditions: 10 µM unless noted.
Turning to `CC(=O)C1C(=O)C(=O)N(c2cccc([N+](=O)[O-])c2)C1=O` (stereo unspecified), the growth is 101%.
Under `CCOC(OCC)C(=O)c1ccccc1` stands 124%.
For `Cc1ccc(O)c(N)c1`, the growth was 123%.
`COC(=O)c1ccccc1C(=O)c1c(C)cc(C)cc1C`: the growth was 87.9%.
Turning to `COc1cc(-c2ccc(NC(=O)CC(C)=O)c(OC)c2)ccc1NC(=O)CC(C)=O`, the growth was 89.5%.
Under `Oc1cccc(CNC2CCCCC2)c1` stands 106%; under `COc1ccc(C(=O)C(=O)c2ccccc2)cc1`, 101%; under `CSc1cnc2ccccc2n1`, 107%.
Consider `Nc1c(Br)cc(O)c2c1C(=O)c1ccccc1C2=O`, for which the growth was 50.1%.
Consider `CC(=O)N(C(C)=O)c1ccc(C)cc1`, for which the growth was 93.9%.
Consider `CCOC(=O)c1ccc(NC(C)=O)o1`, for which the growth was 79.1%.
